Screens from PubChem BioAssay.
esBAF inh: blocks esBAF chromatin remodeling in mouse ES cells; Bmi1-luciferase knock-in reporter, 24 h; 100% = twice the neutral-well signal; reporter increase, % at 12.5 µM; 2% of 350,000 active; AID 602393; in the data active = activation above about 40%;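 also: 0% = median of the plate's neutral control wells and 100% = double that signal; a rise in the Bmi1 reporter signal indicates esBAF inhibition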
C2C12 statin: suppressors of simvastatin-induced myotoxicity in C2C12 myotubes | ATP luminescence, 48 h; scaled: DMSO 0, geranylgeraniol control 100 | rescue of ATP level, % at 7.49 µM | 0.78% of 330,000 active;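 active = mean ATP rescue above about 67%, or every replicate alone reaching that limit, limit read from the data, passing the limit was not always enough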;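 also: myotubes were challenged with 10 µM simvastatin during compound exposure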
MITF act: activators of MITF-driven TRPM1 promoter activity in SK-MEL-5 cells; activation, % at 12.5 µM; SK-MEL-5 TRPM1-promoter luciferase, 24 h; % of positive control, neutral wells = 0; 0.75% of 300,000 active;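 active = mean activation of at least 80% with every replicate also reaching 80%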;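 also: 0% = neutral control wells and 100% = parthenolide positive control wells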
Wnt act: Wnt/beta-catenin pathway activation; AID 743398; Wnt/beta-catenin reporter cell assay, activator, plate reader; 1.2% of 300,000 active; activation, % at 9.35 µM; in the data active = activation above about 30%, passing the limit was not always enough;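 also: 0% = neutral control wells and 100% = positive control wells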
Rtt109 HAT inh: inhibitors of Candida albicans Rtt109/Vps75 histone acetyltransferase. purified Rtt109/Vps75, ThioGlo CoA-SH fluorescence, 4 h. 0.16% of 330,000 active. inhibition, % at 34.9 µM. Q5AAJ8;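 active = inhibition of at least 50% in every replicate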
Target sequence (Q5AAJ8 whole entry, looked up): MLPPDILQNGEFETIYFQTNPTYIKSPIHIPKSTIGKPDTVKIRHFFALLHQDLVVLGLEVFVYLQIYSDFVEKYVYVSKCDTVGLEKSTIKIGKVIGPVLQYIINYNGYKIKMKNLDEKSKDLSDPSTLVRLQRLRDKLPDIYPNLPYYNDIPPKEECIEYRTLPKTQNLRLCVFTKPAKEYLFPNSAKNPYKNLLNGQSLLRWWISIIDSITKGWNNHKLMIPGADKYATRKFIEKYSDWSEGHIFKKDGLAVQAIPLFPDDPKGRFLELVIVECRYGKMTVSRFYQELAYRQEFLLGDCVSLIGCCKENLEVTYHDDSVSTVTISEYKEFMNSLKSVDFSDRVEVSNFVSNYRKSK
The depositor's hits bear a star; ? = inconclusive; . = no result given. Most compounds without a hit are left out; they make up all but 3.1% or so of the library.

SMILES | esBAF inh | C2C12 statin | MITF act | Wnt act | Rtt109 HAT inh
CS(=O)(=O)Nc1ccc2c(c1)[C@H]1C[C@H](CC(=O)N3CCCCC3)O[C@H](CO)[C@H]1O2 | -3.5 | -0.5 | . | . | .
CCOC(=O)c1c(N2C(=O)CC(Sc3ccccc3C(=O)O)C2=O)sc2c1CCCC2 (stereo not given) | . | . | 3.1 | -2.1 | 88.3*
CNC[C@@H]1OCCCC[C@H](C)Oc2ccc(NC(=O)c3ccncc3)cc2C(=O)N([C@@H](C)CO)C[C@H]1C | -3.1 | 6.6 | . | . | .
Cc1cc2c(N=O)c(NO)ccc2[nH]1 | 7.1 | 80.4* | -49.8 | . | -1.3
COc1ccc(NC(=S)N/C(=N/S(=O)(=O)c2ccc(C)cc2)c2ccccc2)cc1 | 58.8* | -9.3 | 30.9 | 7.4 | -10.8
CC(C)CNCC(=O)N1c2ccccc2Sc2ccccc21 | . | . | -8.2 | -4.6 | -4.0
CCC(C)Sc1ccc(-c2nc3ccc(Cl)cn3c2NCc2ccccc2)cc1 (stereo not given) | 50.1* | 3.0 | 83.9* | ? | -17.4
COCC(=O)N(C)C[C@@H]1Oc2cc(C#CC3CCCC3)ccc2S(=O)(=O)N([C@H](C)CO)C[C@@H]1C | . | 31.3 | . | . | .
CC(C)Sc1nnc(-c2c[nH]c3ccccc23)n1C | 40.6* | 8.6 | . | 20.1 | 0.0
COc1ccc(/C=C2\SC(=O)N(CCC(=O)Nc3ccccc3)C2=O)cc1OC | . | . | -5.0 | . | -17.7
C[C@@H]1CCCCO[C@@H](CN(C)Cc2ccc(C(F)(F)F)cc2)[C@@H](C)CN([C@@H](C)CO)C(=O)c2cc(NC(=O)CCC(F)(F)F)ccc2O1 | -2.8 | 83.2* | . | . | .
S=c1[nH]nc(Nc2cccc3ccccc23)s1 | . | . | . | 2.3 | -6.3
CC(C)(C)CC(=O)Nc1nnc(-c2cccs2)s1 | 48.0* | 15.0 | 43.7 | 51.5* | -15.9
O=C1ON=C(c2ccccc2)/C1=C\c1ccco1 | -2.3 | -1.7 | . | -1.3 | 5.1
CSc1nnc(-c2ccncc2)n1/N=C/c1cn(-c2ccccc2)nc1-c1ccc(Cl)cc1 | -7.0 | 10.3 | . | 10.7 | -5.6
C[C@@H]1CN([C@@H](C)CO)C(=O)c2cc(C#CCN(C)C)cnc2O[C@H]1CN(C)C(=O)c1cccc(F)c1 | -2.8 | 0.4 | . | . | .
C[C@@H]1CN([C@H](C)CO)C(=O)c2cc(NC(=O)CCC(F)(F)F)ccc2O[C@@H](C)CCCCO[C@@H]1CN(C)Cc1ccc(C(F)(F)F)cc1 | -4.7 | 125.2* | . | . | .
CC(=O)Nc1ccccc1C(=O)C(=O)Nc1ccc(F)c(Cl)c1 | 56.3* | 33.3 | . | 1.8 | -2.8
CCCn1cnc2c(sc3nc4c(cc32)CSC(C)(C)C4)c1=O | 69.7* | 0.7 | 56.9 | . | 0.0
Cc1noc(C)c1S(=O)(=O)Nc1ccc2c(c1)CC(=O)N([C@@H](C)CO)C[C@@H](C)[C@@H](CN(C)Cc1ccc(C(F)(F)F)cc1)O2 | 1.0 | 35.6 | . | . | .
Cc1ccc(S(=O)(=O)N(C)C[C@@H]2Oc3ccc(NS(=O)(=O)c4cn(C)cn4)cc3CC(=O)N([C@@H](C)CO)C[C@H]2C)cc1 | 1.9 | -3.5 | . | . | .
CNC(=O)N/N=C(\N)c1ccccn1 | 18.0 | -0.4 | 14.7 | 12.5 | -8.0
CC1=CC(C)(C)N=C(NC#N)N1 | -1.7 | 103.8* | -5.5 | -1.0 | 3.5
CC(C)NC(=O)N(C)C[C@H]1Oc2ccc(NC(=O)CCCCCC(=O)Nc3ccccc3N)cc2CC(=O)N([C@@H](C)CO)C[C@@H]1C | -0.4 | -22.8 | . | . | .
Cc1ccc(C(=O)NC(=S)Nc2ccccc2C(F)(F)F)cc1C | 5.1 | 93.4* | 12.8 | . | 2.6
SMILES | esBAF inh | C2C12 statin | MITF act | Wnt act | Rtt109 HAT inh
O=C1CCC[C@@H]2Cc3nc4ccc(O)cc4cc3[C@@H]3CCN1[C@H]23 | 14.8 | 7.2 | 8.0 | -0.5 | -1.8
C[C@H]1CCCCO[C@H](CN(C)C(=O)Cc2ccccc2)[C@@H](C)CN([C@@H](C)CO)C(=O)c2cc(NC(=O)Nc3ccccc3)ccc2O1 | -0.9 | . | . | . | .
Cc1ccc(NC(=O)ON=C2CCCC2)cc1 | . | . | 96.5* | 18.9 | 3.6
O=C(Nc1ccc2c(c1)oc1ccccc12)c1ccc(Br)o1 | 83.0* | -35.3 | 76.2 | -1.6 | -7.8
Cn1nccc1C(=O)Nc1ccc(Cl)cc1 | 48.2* | 24.2 | 62.7 | 3.1 | -17.1
c1ccc(-c2nc3nc4ccccc4nc3n2Cc2ccco2)cc1 | . | . | 34.1 | 44.0* | -8.0
OC(c1ccc(Cl)cc1)c1ncc(-c2ccccc2F)[nH]1 (stereo not given) | 51.4* | -2.8 | . | 1.4 | .
O=[N+]([O-])c1cccn2cc(-c3ccc(Br)cc3)nc12 | 57.7* | 0.6 | 38.5 | 13.1 | 6.6
CCCNC(=O)N1C[C@@H]2[C@H](c3ccccc31)[C@@H](CO)N2C(=O)NCCC | -3.0 | 7.6 | . | . | .
COc1ccc2nc(NC(=O)c3c(C)noc3C)sc2c1 | 25.4 | -11.7 | . | 34.8* | -2.1
O=C(CSc1nnc(-c2cccnc2)o1)Nc1ccccc1F | 5.1 | -2.2 | 51.6 | 39.6* | -4.5
O=C(C[C@H]1C[C@H]2c3cc(NC(=O)C4CCC4)ccc3O[C@H]2[C@H](CO)O1)NCc1ccc(Cl)cc1 | 3.8 | 1.4 | . | . | .
